Results as given in PubChem BioAssay AID1531 (NMMLSC, 2009).
The campaign covered roughly 290,000 compounds. About 3,300 (1.1%) were called active. Cut-off read from the data, not from the text of the source: active = binding response below about 67% or above about 130%; inconclusive = no clear call, values can overlap the other calls; inactive = in between. This excerpt belongs to a sample that is enriched for actives.

These molecules were tested against Mitogen-activated protein kinase kinase kinase 2 (Homo sapiens) (UniProt Q9Y2U5) (assay: wildtype MEKK2 PB1-MEK5 interaction, increase or decrease – biochemical, multiplex bead flow cytometry, Alexa488-MEK5, primary screen (AID 1531)). Conditions: Alexa488-MEK5 binding to MEKK2 WT, at 10 µM, actives lie on both sides.

Binding response (% of control), active:
COc1cc(-c2nc(-c3ccncc3)no2)cc(OC)c1OC -3% [inhibitor]
CCc1ccc(-c2cc3c(=O)n(CC(=O)NCCCN4CCN(Cc5ccccc5)CC4)nc(C)n3n2)cc1 141%
CC(=O)N(C)c1ccc(NC(=O)C(F)(F)F)cc1 -2% [inhibitor]
CC(=O)Nc1ccc(N2CCOCC2)c(C(=O)Nc2cccc(C)c2)c1 -1% [inhibitor]
O=C(O)C1CCN(c2ccc([N+](=O)[O-])cc2[N+](=O)[O-])CC1 46% [inhibitor]
COc1ccc(-c2[nH]ncc2CN(C)Cc2c(C)n[nH]c2C)c(OC)c1 -2% [inhibitor]
Cc1ccc(S(=O)(=O)/N=S(\C)C(C)C)cc1 (stereo not given) 2% [inhibitor]
Cc1cc2cc(CNC(=O)c3cccs3)ccc2[nH]1 55% [inhibitor]
O=C1NCC(=O)N(Cc2ccccc2)/C1=C/c1ccccc1 -4% [inhibitor]
Cc1ccc(NC(=O)COc2ccc(-n3ccnc3)cc2)cc1Cl 153%
Cc1cccc(-c2nc3ccc(C(=O)NCCN4CCN(C)CC4)cc3nc2-c2cccc(C)c2)c1 156%
CN=c1scc(-c2cc(OC)ccc2OC)n1/N=C/c1c(C)[nH]c2ccccc12 10%
OC(CNCC1CCCO1)Cn1c2ccc(Br)cc2c2cc(Br)ccc21 (stereo not given) 141%
COCC(C)NC(=O)COc1nncc2ccccc12 (stereo not given) 40% [inhibitor]
CCOC(=O)c1cc2occc2n1CC(=O)N1CCN(C(=O)c2ccco2)CC1 -8% [inhibitor]
O=C(CN1CCN(c2ccccn2)CC1)N1CCc2ccccc21 3%
CN(C)CCCN(C(=O)c1ccc(S(=O)(=O)N2CCCc3ccccc32)cc1)c1nc2ccc(F)cc2s1 232%
Cc1ccc2sc(N(CCN(C)C)C(=O)/C=C/c3cccs3)nc2c1C 151%
O=C(OCC1O[C@@H](OC(=O)c2cc(O)c(O)c(O)c2)[C@@H](OC(=O)c2cc(O)c(O)c(O)c2)[C@@H](OC(=O)c2cc(O)c(O)c(O)c2)[C@@H]1OC(=O)c1cc(O)c(O)c(O)c1)c1cc(O)c(O)c(O)c1 (stereo not given in full) 62% [inhibitor]

Binding response (% of control), inactive:
CCN(CC)S(=O)(=O)c1ccc(N2CCOCC2)c(NC(=O)C2CSC3(C)CCC(=O)N23)c1 (stereo not given) 100%
O=C(NCCc1ccc(Cl)cc1)C1CC(=O)N(C2CCCCC2)C1 (stereo not given) 98%
CCOc1ccccc1N1CCN(C(=S)Nc2ccc(S(N)(=O)=O)cc2)CC1 102%
COc1ccc(C2CC(c3cccs3)=NN2c2ccc(F)cc2)cc1OC (stereo not given) 88%
Cc1cc(CN(C)C(=O)c2cc(COc3ccc(C)c(C)c3)on2)n[nH]1 109%
N#Cc1c(Cl)nc(-c2cccnc2)nc1-c1ccccc1 106%
COc1cccc(NC(=O)NCc2ccc(F)cc2)c1 98%
O=C(OCc1cc2ccccc2[nH]c1=O)c1cccnc1 109%
COCCCNC(=O)/C=C/c1ccc(OCc2c(F)cccc2Cl)cc1 106%
O=C(CN1C(=O)S/C(=C\c2ccccc2Cl)C1=O)NC1C=CS(=O)(=O)C1 (stereo not given) 101%
Cc1cc2cc(CNC(=O)c3ccc(S(=O)(=O)N4CCOCC4)cc3)ccc2[nH]1 97%
CN1CCN(Cc2nc3cc(NC(=O)COc4ccc([N+](=O)[O-])cc4)ccc3n2C)CC1 109%
CCCCNC(=O)CCn1c(=S)[nH]c2cc3c(cc2c1=O)OCO3 99%
Cc1nc(-c2ccccc2)sc1C1(C)CC(c2cccnc2)=NO1 (stereo not given) 101%
O=C(Nc1ccccc1-c1ccccc1)c1ccccc1[N+](=O)[O-] 106%
O=C(Nc1ccccc1[N+](=O)[O-])C1C(c2ccccc2)=C1c1ccccc1 97%
CCOC(=O)c1ccc(N2C(=O)CC(N3CCC(C(=O)OCC)CC3)C2=O)cc1 (stereo not given) 105%
O=C(NCCCN1CCCC1=O)C(=O)NCC1OCCN1S(=O)(=O)c1ccc(Br)cc1 (stereo not given) 103%
O=C(NCC1CCN(Cc2ccccc2Cl)CC1)Nc1cccc(Cl)c1 110%
CN(Cc1ccco1)S(=O)(=O)c1nnc(NC(=O)c2ccccc2)s1 96%
COc1cccc(CNC(=O)C2CC(=O)N(C3CCCCCCC3)C2)c1 (stereo not given) 94%
COc1cccc(NC(=O)N2C3CCCC2CC(NC(C)=O)C3)c1 (stereo not given) 109%
COc1ccc(-c2c(NC(=O)c3ccco3)oc3ccc(Cl)cc3c2=O)cc1 104%
COc1cccc(/C=N/Nc2ncc(C(F)(F)F)cc2Cl)c1O 96%
COc1cc(OC)c(C(=O)NCc2ccc3c(c2)OCO3)cc1OC 102%
CCS(=O)(=O)C1=NSC2=NC(=O)/C(=C\c3cc(C)n(-c4cccc(OC)c4)c3C)C(=N)N21 98%
CN1C(=O)C2(OCCCO2)c2cc(Cl)ccc21 109%
Cc1ccc2c(c1)N(CC(=O)NCCc1ccc(Cl)cc1)C(=O)c1cccnc1O2 98%
Cc1ccc(SCC(=O)NNC(=O)c2ccc(S(C)(=O)=O)cc2)cc1 102%
COc1cc(NC(=O)CCS(=O)(=O)c2ccc3c(c2)oc(=O)n3C)cc(OC)c1 100%
COC(=O)c1ccc(C(=O)OC)c(NC(=S)N2CCN(c3ccc(F)cc3)CC2)c1 98%
O=C(CN1CCCCCC1)Nc1ccc(S(=O)(=O)N2CCCCC2)cc1 100%
CSc1ccccc1NC(=O)c1ccc2c(c1)CCN2S(C)(=O)=O 106%
Cc1cccc(NC(=S)NCCc2ccc(Cl)cc2)c1C 106%
CN(CC(=O)O)S(=O)(=O)c1ccc2oc3ccccc3c2c1 110%
COc1ccc(CCNC(=O)CCNS(=O)(=O)c2cc(Br)cnc2N)cc1OC 106%
COc1cc2ccccc2cc1C(=O)N(CCN(C)C)c1nc2c(F)cccc2s1 113%
CC1CCC(NC(=O)c2ccc(N3CCCC3=O)cc2)CC1 (stereo not given) 105%
CCCCCCCCCCCCN1[C@@H](CC(C)=O)c2cc(F)cc(F)c2S1(=O)=O 103%
OCC1(CCOc2ccccc2)CCN(Cc2cn[nH]c2-c2ccccc2)CC1 94%
Cc1c(CCO)sc[n+]1CC(=O)OC12CC3CC(CC(C3)C1)C2 97%
CCc1cccc(C)c1NS(=O)(=O)c1c(C)nc2sccn2c1=O 101%
Cc1ccc(NC(=S)N(CCN2CCCCC2)Cc2ccco2)cc1C 97%
NS(=O)(=O)c1ccc(-c2ccc(/C=C3\SC(=O)NC3=O)o2)cc1 102%
O=C1CCNCCN1[C@H](CO)Cc1ccccc1 110%
CC(=O)Nc1ccc(NC(=O)COc2ccc(-c3ccccc3)cc2)cc1 97%
CCOc1ccccc1N1C(=O)CC(Sc2nccc(C)n2)C1=O (stereo not given) 105%
O=C(NC1CCCC1)C(c1c(F)cccc1Cl)N(C(=O)c1csnn1)C1CC1 (stereo not given) 95%
COc1ccc(C#Cc2c(-c3ccc(OC)cc3)oc3ccc(-c4ccc5c(c4)OCO5)cc23)cc1 96%
Oc1ccc(-n2nnnc2SCc2c(F)cccc2Cl)cc1 98%
Cc1ccc(OCC(=O)OC(C)CN(C)Cc2ccccc2)cc1 (stereo not given) 94%
CCN1/C(=C/C(=S)Nc2ccccc2)Sc2ccccc21 87%
CCOc1ccc(NC(=O)NNC(=O)c2ccc(Cl)cc2Cl)cc1 96%
O=C(Nc1ccc(C(=O)N2CCOCC2)cc1)Nc1cccc(C(F)(F)F)c1 102%
COc1ccc(OC)c(S(=O)(=O)N2CCCC(C(=O)NCCc3ccccc3)C2)c1 (stereo not given) 100%
CCOC(=O)Cc1csc(NC(=O)CSc2ccc(Br)cc2)n1 109%
COC(=O)C1=C[C@@H](C(=O)OC)[C@@H]2C3=C(C(=O)[C@]2(C)NC(=O)c2ccccc2)[C@H](C)n2c(=O)n(C)c(=O)n2[C@@H]3C1 102%
CC1CN(S(=O)(=O)c2cccc(C(F)(F)F)c2)CN1C(=O)N1CCOCC1 (stereo not given) 95%
COc1ccc(SCCN2CCN(CC(C)C)CCC2=O)cc1 131%
O=C(Nc1ccc(C(=O)N2CCCCC2)cc1)c1cccc([N+](=O)[O-])c1 100%
Cc1cc(C)cc(C(=O)NCCN2CCOCC2)c1 109%
CC(C)CCn1cnc2c1c(=O)n(CC(=O)NC(N)=O)c(=O)n2Cc1ccccc1 99%
COCOc1cc(O)c(C(=O)/C=C/c2ccc(OCOC)c(OCOC)c2)c(OCOC)c1 111%
Cc1[nH]c2ccccc2c1C(=O)COC(=O)c1c(-c2ccccc2)noc1C 113%
CCCc1cc(=O)[nH]c(SCC(=O)N2C(C)CCCC2C)n1 (stereo not given) 113%
COc1ccc(N=Cc2c(O)[nH]c3ccccc23)cc1OC 103%
COc1cc(C(=O)NCCOC(=O)c2cccc(N(C)C)c2)cc(OC)c1OC 96%
O=C(CNC(=O)c1ccc(Br)o1)Nc1ccccc1 99%
CC(=O)N1CC(=O)N(CC(=O)Nc2ccc(Br)cc2)C1=S 97%
Cc1ccc2c(c1)C1CN(C)CCC1N2C(=O)c1ccccc1NS(=O)(=O)c1ccc(F)cc1C (stereo not given) 98%
O=C(NC1CCN(Cc2ccccc2)CC1)c1ccccc1F 101%
CN(C)CCN(C(=O)C1=COCCO1)c1nc2ccc(Cl)cc2s1 111%
CN(C)Cc1c(O)ccc2c(=O)c(-c3ccccc3Cl)coc12 112%
CC(C)(C)NCC(O)COc1cccc2[nH]c(=O)[nH]c12 (stereo not given) 113%
C=Cn1cc[n+](CC(=O)c2ccc(OC)c(OC)c2)c1 96%
COc1ccc(NC(=O)NCCN2CCN(c3ccc(C)cc3)CC2)c(Cl)c1 113%
